Assay results published in the supplement of paper PMC6555819.

Tests used:
Assay in all cases: PBM binding z-score (relative to random genomic background probes); higher = stronger binding; sequences stand for … in GC…GCGATTGACAGCGTAGAATGAAGG
[1] = tested on: RARb homodimer (NR concentration 270 nM)
Outline: (§1)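 Probes were double-stranded and carried 34-nt variable regions with direct-repeat seeds, single-nucleotide variants, half-site ablations and random human genomic background sequences, printed on custom Agilent 4×180K protein-binding microarrays. Arrays were incubated 1 h with ligand-free nuclear receptor dimers in PBS pH 7.4, 2% milk, 0.02% Triton X-100, 1 mM DTT, 0.2 mg/mL BSA and 0.4 mg/ml salmon testes DNA. Antibodies against each partner (one per run) detected binding, and scanned fluorescence was regression-normalized. Binding z-scores use the random background probes as reference.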

[2] = tested on: RARg:RXRa (NR concentration 270 nM, RXRa partner concentration 90 nM)
Outline: as §1

[3] = tested on: RARg homodimer (NR concentration 270 nM)
Outline: as §1

[4] = tested on: RXRa DBDmut IVT, anti-RXR (DBD mutation: RXRa K156A/R161A, NR concentration 90 nM)
Outline: as §1

[5] = tested on: RXRa homodimer (NR concentration 180 nM)
Outline: as §1

[6] = tested on: THRa:RXRa (NR concentration 90 nM, RXRa partner concentration 90 nM)
Outline: as §1

[7] = tested on: THRa homodimer (NR concentration 90 nM)
Outline: as §1

[8] = tested on: VDR homodimer (NR concentration 270 nM)
Outline: as §1

Row | Sequence | PBM binding z-score [1] | PBM binding z-score [2] | PBM binding z-score [3] | PBM binding z-score [4] | PBM binding z-score [5] | PBM binding z-score [6] | PBM binding z-score [7] | PBM binding z-score [8]
1 | TCATGTAGATCAAGCAGGTTAAGAAAGCCTGAGT | 0.058 | 0.118 | 0.0856 | 0.962 | 0.48 | 0.397 | -0.412 | 0.0758
2 | TGAATTAGGTTAAAGATCAGGGAACGTGGCGTCG | -0.0287 | 0.954 | 0.891 | -0.199 | 1.58 | 0.806 | 0.0277 | 0.326
3 | CCCACTGGGCCATCAGGTCATTGATATCAACGTT | 2.77 | 2.09 | 1.65 | -0.268 | 1.3 | 3.22 | 3.16 | 1.66
4 | TCTTGTAGATCAACACGAGGTTAAGAAAGATCGA | 0.596 | 0.823 | 0.361 | 0.555 | 1.07 | 1.57 | 0.0132 | 0.099
5 | TCTTGTAGAACAATAGAGGTTAAGAAAGTGCGCT | 1.19 | 0.879 | 0.347 | 0.757 | 1.42 | 1.53 | -0.547 | 0.225
6 | CCTCGGAGGACAACAGGAGTTCAGAGCTGCCAGA | 1.91 | 1.7 | 1.9 | 0.979 | 0.335 | 1.17 | -0.102 | 2.95
7 | ATCTATAGGTAACCAAGTTCAGTGAATGCCGAAC | 1.42 | 0.853 | 0.891 | 1.04 | 0.806 | 1.05 | 0.378 | 2.84
8 | CCTGCTAGGTCATGGTCACCTAATCTACAGTATG | 3.43 | 4.1 | 4.93 | 1.77 | 3.5 | 3.13 | 1.78 | 0.622
9 | CCTTACGGGTCACGAGGTTATAGCTCGACGAGCG | 3.93 | 6.04 | 5.15 | 1.74 | 6.98 | 3.73 | 0.989 | 1.76
10 | TAGCCAAGGTCATGCGGGCCAGTATAGTGTCGGC | 4.42 | 5.81 | 5.79 | 2.88 | 5.47 | 4.14 | 2.91 | 3.39
11 | CCTATTAGTAGACCATAAGGGCAACCGAAGCTCG | 1.65 | 0.962 | 0.835 | 0.475 | 0.769 | 1.57 | 1.11 | 0.68
12 | CCTTACGGGTGACGAGGTTATAGCACGACGAGCG | 1.05 | 1.29 | 0.849 | -0.461 | 1.95 | 1.33 | 0.317 | 0.36
13 | GCTTACGGGTCAAGGGTTATAGCATGAATAGAAT | 3.07 | 5.54 | 4.39 | 1.86 | 7.3 | 3.14 | 0.219 | 0.975
14 | AGAATGAGGTTAAGATCAGGGCAACAGAATACAT | 2.23 | 3.86 | 1.76 | 1.17 | 2.78 | 3.57 | 1.44 | 0.984
15 | TCTTGTAGATCAAAGGTTAAAAAAGCCGAAGCCT | 1.22 | 1.79 | 0.557 | 0.941 | 3.35 | 1.44 | -0.334 | 0.177
16 | ACTGTTAGTTGAGACGAGGGCAACCGATAGGTTG | 1.26 | 0.764 | 1.13 | 0.337 | 0.451 | 2.63 | 0.349 | 0.808
17 | TCTGCTAGGTCAACGATGGTCAGCTGATCTGCTA | 3.36 | 4 | 4.88 | 0.835 | 2.52 | 2.99 | 0.473 | -0.511
18 | TCTATTAGTTGAAGGGTAACCGACGAGTCCGTTT | 0.751 | 0.464 | 0.398 | 1.95 | 0.736 | 0.32 | 0.529 | 1.44
19 | CCTAGCAGGCCAATCTGGGTCACTCGAGGCTTGA | 2.3 | 1.11 | 1.12 | -0.0882 | 0.738 | 3.7 | 0.253 | 0.136
20 | CCAGACAGGTGATAAGGTAACTCAGCCTCGATTA | 0.435 | 0.392 | 0.586 | 0.284 | 0.276 | 1.77 | 1.72 | 0.103
21 | ACAGACAGGTGATGAAGGTACCTCAGGCTATCAT | -0.181 | 0.158 | 0.411 | -0.579 | 0.4 | 0.509 | -0.21 | -0.451
22 | CCTTACGGGTCACTGACAGGTTATAGCTTTTGGA | 3.45 | 5.62 | 4.37 | 1.64 | 4.7 | 2.82 | 0.24 | 0.718
23 | CGTCCAAGGTCATAGGAGGTCAGTGGAGACAGAT | 5.3 | 6.84 | 6.98 | 4.09 | 6.82 | 5.36 | 3.57 | 4.82
24 | ATATGTAGATTAGCTGGGGTCATTCAGACTAGGC | 3.49 | 3.43 | 2.17 | 1.87 | 4.94 | 4.26 | 3.01 | 4.47
25 | ACATGTAGGTTAAGGGTCATTCAGGTTGGTTCGC | 3.49 | 4.68 | 3.24 | 2.73 | 5.95 | 3.42 | 2.01 | 4.91
26 | CCCGACAGGTGAAAGGTAACTCAGTCTGGTACGC | 0.903 | 1.26 | 0.581 | -0.307 | 2.02 | 1.09 | 0.506 | -0.0778
27 | AGAATGCGGTTACCAAAGATCAGGGAAACGCTTG | -0.737 | 0.095 | 0.185 | -0.735 | 0.309 | -0.323 | -1.27 | -1.02
28 | ACAGACAGGTGAGAGAAGGTAACTCAGCTGGACG | 0.122 | 0.137 | 0.491 | -0.484 | 0.333 | 1.69 | -0.219 | -0.636
